The nature of this assay: signal-interfering artefacts in bead proximity readout – biochemical, AlphaScreen, HTS, counter-screen, dose response (AID 1259373). As to conditions: AlphaScreen optical interference counterscreen, cell-free. (In general: In Alpha technology, singlet oxygen from a donor bead excites a nearby acceptor bead.)

The structures appear in SMILES notation. Some of the results follow. A number with no mark means an inactive call. How the calls were made is not given here.

On to `CCOC(=O)C1C2NC(=S)N(CC)C1(C)Oc1ccc(Cl)cc12` (stereo unspecified), for which the IC50 was more than 8.6 µM.

A word on the IC50: it is the concentration that gives 50% inhibition.

(Values after PubChem BioAssay AID1259373 (The Scripps Research Institute Molecular Screening Center, 2018).)
